A selection: hits, their analogues and other compounds. The true share with any hit is near 1.8%.
GSTO1 counter: counter-screen for RBBP9 inhibitors: inhibitors of human GSTO1; P78417; recombinant GSTO1, activity-based probe fluorescence polarization; inhibition, % at 5.96 µM; actives 1.1% (n = 300,000); AID 1974;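 active = inhibition above the campaign mean inhibition plus 3 SD, cut at about 35% in these data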
Fam108B inh: Fam108B inhibition, counter-screen for RBBP9 inhibitors. recombinant Fam108B, FP-Rh probe fluorescence polarization. inhibition, % at 9.51 µM. actives 0.33% (n = 300,000);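 active = inhibition above the screen mean inhibition plus 3 SD, computed separately per campaign, cut at about 18% in these data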;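 note: inhibitors lower polarization as less probe binds the enzyme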
PAD4 inh: PAD4 (human) enzyme inhibition; Q9UM07; recombinant PAD4, RCA probe fluorescence polarization; inhibition, % at 6.36 µM; actives 0.41% (n = 330,000);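 active = percent inhibition above a cutoff equal to the mean of all tested compounds plus 3 SD, cut at about 15% in these data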
Target sequence (Q9UM07 whole entry, looked up): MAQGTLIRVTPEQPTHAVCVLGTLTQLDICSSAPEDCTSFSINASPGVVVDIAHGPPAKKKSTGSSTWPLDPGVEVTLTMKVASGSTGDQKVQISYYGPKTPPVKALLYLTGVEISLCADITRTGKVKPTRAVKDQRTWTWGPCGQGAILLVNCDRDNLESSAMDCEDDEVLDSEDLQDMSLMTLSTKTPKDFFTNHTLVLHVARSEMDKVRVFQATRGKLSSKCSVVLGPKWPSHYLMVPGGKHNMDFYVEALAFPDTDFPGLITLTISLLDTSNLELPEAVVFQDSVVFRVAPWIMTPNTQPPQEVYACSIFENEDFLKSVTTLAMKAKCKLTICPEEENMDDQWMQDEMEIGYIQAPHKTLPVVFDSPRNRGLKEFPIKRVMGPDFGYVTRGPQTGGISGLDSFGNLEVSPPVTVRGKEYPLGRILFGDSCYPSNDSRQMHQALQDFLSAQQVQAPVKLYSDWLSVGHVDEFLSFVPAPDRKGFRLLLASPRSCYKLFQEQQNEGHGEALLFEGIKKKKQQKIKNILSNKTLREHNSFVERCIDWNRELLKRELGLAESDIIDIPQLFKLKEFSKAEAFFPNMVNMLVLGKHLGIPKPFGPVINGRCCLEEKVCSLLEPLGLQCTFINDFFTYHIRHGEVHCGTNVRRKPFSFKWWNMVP
LYPLA1 counter: LYPLA1 (human) inhibition in PME1 counter-screen | actives 0.16% (n = 320,000) | inhibition, % at 5.9 µM | O75608 | AID 2174 | recombinant LYPLA1, FP-Rh probe fluorescence polarization;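 active = inhibition above the mean of all tested compounds plus 3 SD, set per campaign, cut at about 14% in these data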;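 note: inhibitors block serine hydrolase probe labeling of LYPLA1 so polarization falls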
LYPLA2 counter: LYPLA2 (human) inhibition in PME1 counter-screen; O95372; recombinant LYPLA2, FP-Rh probe fluorescence polarization; actives 0.38% (n = 320,000); inhibition, % at 5.9 µM;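 active = inhibition above the screen-wide mean plus 3 SD, limit set per campaign, cut at about 26% in these data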
PME-1 inh: PME-1 (human) inhibition; recombinant PME-1, FP-Rh probe fluorescence polarization; Q9Y570; actives 0.53% (n = 320,000); inhibition, % at 5.9 µM; AID 2130;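 active = inhibition above the campaign mean of all compounds plus 3 SD, cut at about 26% in these data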;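 note: competitive labeling of PME-1 active site by serine hydrolase directed probe; inhibitors block probe labeling so polarization falls and inhibition rises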
Hits are given with their value; 0 = inactive; - = no result shown.

SMILES	GSTO1 counter	Fam108B inh	PAD4 inh	LYPLA1 counter	LYPLA2 counter	PME-1 inh
Cc1ccc(NC(=O)CCl)cc1S(=O)(=O)N1CCCCCC1	75.9	0	0	0	0	0
COc1ccc2c(Cl)c(C(=O)N/N=C/c3ccc4c(c3)OCO4)sc2c1	0	0	0	0	0	0
O=C(O)Cc1c[nH]c2ccccc12	0	0	0	0	0	0
Cn1c(=NC(=O)c2ccco2)sc2ccccc21	36	0	0	0	0	0
CC(=O)N1CCN(c2ccc(NC(=S)NC(=O)COc3ccc(C(C)(C)C)cc3)cc2)CC1	0	0	0	0	0	39.9
O=[N+]([O-])c1ccc(N2CCN(C(=S)NCc3ccc(Cl)cc3)CC2)cc1	0	0	0	0	28	0
COc1ccc(OC)c(N2C(=O)[C@@H]3C(c4ccccc4Cl)=NO[C@@H]3C2=O)c1	36.9	0	0	0	0	0
O=C(O)c1ccc(N/N=C/c2ccc(OC(=O)c3ccccc3Cl)cc2)cc1	0	0	0	0	25.8	0
Cc1ccc(C(=O)Sc2cccccc2=O)cc1	37	0	0	0	0	0
COc1cc(NC2CCCCC2O)c2nc(-c3ccc(Cl)cc3)ccc2c1 (stereo not given)	52.3	0	0	0	0	0
Cc1csc(=Nc2c(C)n(C)n(-c3ccccc3)c2=O)n1-c1ccccc1	0	0	0	0	0	0
CCC(C)(C)C1CCc2c(sc(NC(=O)c3ccccc3C(=O)O)c2C#N)C1 (stereo not given)	0	0	0	0	0	27.0
Cc1ccc(NC(=O)CCCN2C(=O)/C(=C/C=C/c3ccccc3)SC2=S)cc1	0	0	0	0	0	0
COc1ccc(C2/C=C\CN(C(=O)Nc3ccccc3)CC(=O)N2Cc2ccc(F)cc2)cc1 (stereo not given)	36	0	0	0	0	0
COc1cccc(N(C(=O)c2cnccn2)C(C(=O)NC2CCCCC2)c2ccc(Cl)cc2)c1 (stereo not given)	0	0	0	0	0	0
CCOC(=O)[C@@H]1[C@H]2COc3ccc(Br)cc3[C@@H]2N2C(=O)N(c3ccc(Cl)cc3)C(=O)[C@]12C	0	0	0	0	0	0
ClCc1csc(-c2ccccc2Cl)n1	94	0	0	0	0	0
COc1ccc2c(-c3ccccc3)cc(N3CCOCC3)nc2c1	0	0	0	0	0	0
CC1CCCC(NC(=O)CSC2CCCCC2)C1C (stereo not given)	0	0	0	0	0	0
O=C(N/N=C/c1sc2ccccc2c1O)c1cccc2ccccc12	42	0	0	0	0	0
O=C(NC(=S)N1CCCCCC1)c1ccc(Cl)cc1Cl	0	0	0	0	0	0
O=Cc1cccc(Oc2ncccn2)c1	0	0	0	0	0	0
O=c1cc(-c2ccc(C3CCCCC3)cc2)[nH][nH]1	0	0	0	0	0	0
Cc1ccc(OCC(=O)N/N=C/c2cc([N+](=O)[O-])ccc2N2CCCCC2)cc1	0	0	0	0	0	0
CC(=O)O[C@H]1CC(C)(C)C(=C=C/C(C)=C/C=C/C(C)=C/C=C/C=C(C)/C=C/C=C(\C)C(=O)C[C@@]23O[C@]2(C)C[C@@H](O)CC3(C)C)[C@](C)(O)C1	0	0	0	0	0	0
SMILES	GSTO1 counter	Fam108B inh	PAD4 inh	LYPLA1 counter	LYPLA2 counter	PME-1 inh
O=C(COC(=O)c1ccc2c(c1[N+](=O)[O-])C(=O)c1ccccc1C2=O)NC1CC1	0	0	0	0	0	0
CC(C)(C)c1ccc(NC(=O)COC(=O)c2ccc([N+](=O)[O-])s2)cc1	39.5	0	0	0	0	32.8
Cc1ccc2c(=O)n3c(nc2c1)C(Cc1ccccc1)NC(=O)c1ccc(Cl)cc1-3 (stereo not given)	-	-	0	0	0	0
CCOC(=O)c1n[nH]n(-c2cc(Cl)cc(Cl)c2)c1=O	0	0	0	0	0	0
Cc1cc(C)nc(Nc2n[nH]c(-c3ccccc3Cl)n2)n1	0	0	0	0	0	0
COc1ccc(Nc2ncnc3sc(-c4ccccc4)cc23)cc1	0	0	0	0	0	34
O=C(CSc1nnc(-c2ccco2)n1Cc1ccccc1)c1ccccc1	0	0	0	0	0	0
CC(Cc1ccc(O)c(O)c1)C(C)Cc1ccc(O)c(O)c1 (stereo not given)	52.4	0	0	0	0	0
C=CCc1cccc(/C=N/NC(=O)CNc2cccc3ccccc23)c1O	0	0	0	0	0	39.0
CC(=O)c1cc2c(O)c(O)ccc2o1	37.0	0	0	0	0	0
COc1ccc(C(=O)CSc2nnc(C3CCCCC3)n2N)c(OC)c1	0	0	0	0	0	0
Oc1ccc(-c2csc(Nc3ccccn3)n2)cc1O	0	0	0	0	0	0
COc1ccccc1/C=C/CN1CC(C)OC(C)C1 (stereo not given)	0	0	0	0	0	0
COc1cccc(CNc2ccccc2O)c1OCc1ccccc1F	36	0	0	0	0	0
CCCn1c(N)c(C(=O)CN(C)CC(=O)Nc2cccc(F)c2)c(=O)[nH]c1=O	-	-	0	0	0	0
C/C(=N\N=C(/N)SC1CC(=O)N(c2ccc(Cl)cc2)C1=O)c1cccs1 (stereo not given)	36.3	0	0	0	0	0
CC(=O)Oc1c(I)cc(I)cc1C(=O)Nc1ccc(Cl)cc1	0	0	0	0	0	60.6
COc1cccc2c1C(=O)C=C(C)C2=O	39.9	0	0	0	0	0
CC(C)CCC(C(=O)O)C(C)CC(=O)Nc1ccn(-c2ccccc2)n1 (stereo not given)	0	0	0	0	0	0
C/C(=N\NC(=O)Cc1cc(=O)[nH][nH]1)c1cccc([N+](=O)[O-])c1	45	0	0	0	0	0
O=C(CNc1cccc2ccccc12)N/N=C/C=C/c1ccco1	0	0	0	0	0	74
Cc1ccc2c(CC(=O)NCC3(N4CCOCC4)CCCCC3)coc2c1C	-	-	0	0	0	0
N=c1oc2cc(O)ccc2cc1C(=O)Nc1nc2ccccc2s1	0	0	0	0	0	30
Cc1ccc(N(CC(=O)N2CCc3ccccc3C2)S(C)(=O)=O)cc1	0	0	0	0	0	0
O=C(c1ccc2oc(CCCc3ccccc3)nc2c1)N1CCCC(CCCO)C1 (stereo not given)	0	0	0	0	0	42
SMILES	GSTO1 counter	Fam108B inh	PAD4 inh	LYPLA1 counter	LYPLA2 counter	PME-1 inh
COc1ccc(S(=O)(=O)N2CCCN(CC(=O)Nc3ccc(OC)c(Cl)c3)CC2)cc1	36	0	0	0	0	0
CCOc1ccc(S(=O)(=O)N(CC)CC)cc1NS(=O)(=O)c1ccc(F)c(F)c1F	0	0	0	0	0	0
CN(C)C(=O)c1ccc(-c2nnc(NCc3ccccc3)c3ccccc23)cc1	0	0	0	0	0	37
COc1ccc(-n2c(=O)c(CCC(=O)N3CCC(C)CC3)nc3ccccc32)cc1	-	-	0	0	0	0
Cc1ccc(OCC(=O)N/N=C/c2cn(Cc3ccccc3)c3ccccc23)cc1	0	0	0	0	0	0
CC[C@]1(C(=O)OC)[C@H]2C(=O)N(C)C(=O)[C@H]2[C@H]2CN=C(SCc3ccc(C#N)cc3)N21	-	-	0	-	-	-
